Reference: PubChem BioAssay AID1159580 (chemical genetic matrix, 2015)
Where “and” joins values, the source holds several entries; their conditions need not be identical. Identical values can stand only once. Out of some 5,500 compounds screened, about 2,000 (36%) were called active. Not shown: some 18% with an inconclusive outcome. The list shows a part of the results. Unmarked numbers belong to inactive results. Rule as the data show it: active = normalized growth mostly below about 0.91 (no sharp cut-off); inconclusive = no clear call, values can overlap the other calls; inactive = mostly above about 0.92.

Assay: chemical genetic growth profiling, strain panel (AID 1159580);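 also: tested at 20 µM; growth read once vehicle control cultures reached saturation at 30 °C; 1 = growth at the plate median or of vehicle wells; lower values mean less growth of the strain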
Conditions: S. cerevisiae deletion strains, growth OD

Q: With `COc1cc(C(=O)N2CCOCC2)cc(OC)c1OC` as the compound, how does the normalized growth (locus YAL013W, strain DEP1, stronger effect = lower value) read?
A: 1.01

Q: What about the normalized growth (locus YAL021C, strain ccr4, stronger effect = lower value) of the same compound?
A: 1.01

Q: And the normalized growth (locus YAL026C, strain drs2, stronger effect = lower value)?
A: 0.974

Q: What about the normalized growth (locus YAL030W, strain snc1, stronger effect = lower value) of the same compound?
A: 0.984

Q: What about the normalized growth (locus YBL061C, strain skt5, stronger effect = lower value) of the same compound?
A: 0.967

Q: And the normalized growth (locus YBR009C, strain hhf1, stronger effect = lower value)?
A: 1.01

Q: And the normalized growth (locus YBR021W, strain FUR4, stronger effect = lower value)?
A: 0.997

Q: And the normalized growth (locus YBR023C, strain chs3, stronger effect = lower value)?
A: 0.971

Q: What about the normalized growth (locus YBR171W, strain sec66, stronger effect = lower value) of the same compound?
A: 0.972

Q: And the normalized growth (locus YBR229C, strain ROT2, stronger effect = lower value)?
A: 1.01

Q: What about the normalized growth (locus YBR231C, strain swc5, stronger effect = lower value) of the same compound?
A: 0.983

Q: What about the normalized growth (locus YBR279W, strain paf1, stronger effect = lower value) of the same compound?
A: 0.983

Q: And the normalized growth (locus YCL011C, strain gbp2, stronger effect = lower value)?
A: 0.993

Q: And the normalized growth (locus YCL016C, strain dcc1, stronger effect = lower value)?
A: 1

Q: What about the normalized growth (locus YCL029C, strain bik1, stronger effect = lower value) of the same compound?
A: 0.726 (active)

Q: And the normalized growth (locus YCL061C, strain MRC1, stronger effect = lower value)?
A: 0.978

Q: And the normalized growth (locus YCL069W, strain vba3, stronger effect = lower value)?
A: 0.972

Q: And the normalized growth (locus YCR088W, strain abp1, stronger effect = lower value)?
A: 0.978

Q: And the normalized growth (locus YDL005C, strain med2, stronger effect = lower value)?
A: 0.969

Q: And the normalized growth (locus YDL035C, strain GPR1, stronger effect = lower value)?
A: 1.02

Q: What about the normalized growth (locus YDL040C, strain nat1, stronger effect = lower value) of the same compound?
A: 0.974

Q: And the normalized growth (locus YDL074C, strain BRE1, stronger effect = lower value)?
A: 1.01

Q: What about the normalized growth (locus YDL101C, strain DUN1, stronger effect = lower value) of the same compound?
A: 1.02

Q: And the normalized growth (locus YDL134C, strain PPH21, stronger effect = lower value)?
A: 1.01

Q: What about the normalized growth (locus YDL185W, strain tfp1, stronger effect = lower value) of the same compound?
A: 1.01

Q: And the normalized growth (locus YDL192W, strain arf1, stronger effect = lower value)?
A: 0.101 (active)

Q: And the normalized growth (locus YDR001C, strain nth1, stronger effect = lower value)?
A: 0.98

Q: And the normalized growth (locus YDR069C, strain doa4, stronger effect = lower value)?
A: 0.992

Q: What about the normalized growth (locus YDR101C, strain arx1, stronger effect = lower value) of the same compound?
A: 0.494 (active)

Q: What about the normalized growth (locus YDR137W, strain rgp1, stronger effect = lower value) of the same compound?
A: 0.989

Q: And the normalized growth (locus YDR150W, strain NUM1, stronger effect = lower value)?
A: 1.02

Q: What about the normalized growth (locus YDR159W, strain sac3, stronger effect = lower value) of the same compound?
A: 0.961

Q: And the normalized growth (locus YDR162C, strain NBP2, stronger effect = lower value)?
A: 1

Q: And the normalized growth (locus YDR195W, strain ref2)?
A: 0.937

Q: What about the normalized growth (locus YDR297W, strain sur2, stronger effect = lower value) of the same compound?
A: 0.999

Q: What about the normalized growth (locus YDR318W, strain mcm21, stronger effect = lower value) of the same compound?
A: 0.0684 (active)

Q: What about the normalized growth (locus YDR334W, strain swr1, stronger effect = lower value) of the same compound?
A: 0.966

Q: What about the normalized growth (locus YDR335W, strain msn5, stronger effect = lower value) of the same compound?
A: 0.979

Q: What about the normalized growth (locus YDR388W, stronger effect = lower value) of the same compound?
A: 0.0657 (active)

Q: And the normalized growth (locus YDR392W, strain spt3, stronger effect = lower value)?
A: 1.02

Q: And the normalized growth (locus YDR502C, strain sam2, stronger effect = lower value)?
A: 0.111 (active)

Q: And the normalized growth (locus YEL003W, strain gim4, stronger effect = lower value)?
A: 0.985

Q: What about the normalized growth (locus YEL037C, strain rad23, stronger effect = lower value) of the same compound?
A: 0.988

Q: And the normalized growth (locus YEL061C, strain CIN8 (second series), stronger effect = lower value)?
A: 0.964

Q: And the normalized growth (locus YEL061C, strain CIN8, stronger effect = lower value)?
A: 1

Q: What about the normalized growth (locus YER015W, strain faa2, stronger effect = lower value) of the same compound?
A: 0.989

Q: What about the normalized growth (locus YER016W, strain bim1, stronger effect = lower value) of the same compound?
A: 0.987

Q: What about the normalized growth (locus YER110C, stronger effect = lower value) of the same compound?
A: 0.264 (active)

Q: And the normalized growth (locus YER111C, strain swi4, stronger effect = lower value)?
A: 0.945

Q: And the normalized growth (locus YER155C, strain BEM2 (second series), stronger effect = lower value)?
A: 0.994

Q: What about the normalized growth (locus YER155C, strain BEM2, stronger effect = lower value) of the same compound?
A: 1.01

Q: And the normalized growth (locus YER167W, strain BCK2, stronger effect = lower value)?
A: 1.02

Q: And the normalized growth (locus YFR010W, strain ubp6, stronger effect = lower value)?
A: 0.962

Q: What about the normalized growth (locus YGL078C, strain dbp3, stronger effect = lower value) of the same compound?
A: 0.138 (active)

Q: And the normalized growth (locus YGL086W, strain mad1, stronger effect = lower value)?
A: 0.0586 (active)

Q: What about the normalized growth (locus YGL167C, strain pmr1, stronger effect = lower value) of the same compound?
A: 0.971

Q: What about the normalized growth (locus YGL173C, strain kem1, stronger effect = lower value) of the same compound?
A: 0.985

Q: And the normalized growth (locus YGL227W, strain vid30, stronger effect = lower value)?
A: 0.978

Q: And the normalized growth (locus YGL240W, strain doc1, stronger effect = lower value)?
A: 0.991

Q: And the normalized growth (locus YGL248W, strain PDE1, stronger effect = lower value)?
A: 1.01

Q: What about the normalized growth (locus YGL253W, strain hxk2, stronger effect = lower value) of the same compound?
A: 0.97

Q: What about the normalized growth (locus YGR078C, strain PAC10, stronger effect = lower value) of the same compound?
A: 1

Q: What about the normalized growth (locus YGR135W, strain pre9, stronger effect = lower value) of the same compound?
A: 0.0725 (active)

Q: And the normalized growth (locus YGR229C, strain SMI1, stronger effect = lower value)?
A: 1.01

Q: And the normalized growth (locus YGR252W, strain gcn5, stronger effect = lower value)?
A: 0.211 (active)

Q: And the normalized growth (locus YHR013C, strain ard1, stronger effect = lower value)?
A: 0.997

Q: And the normalized growth (locus YHR027C, strain rpn1, stronger effect = lower value)?
A: 0.995

Q: And the normalized growth (locus YHR030C, strain SLT2, stronger effect = lower value)?
A: 1.01

Q: What about the normalized growth (locus YHR079C, strain IRE1 (second series), stronger effect = lower value) of the same compound?
A: 0.578 (active)

Q: And the normalized growth (locus YHR079C, strain IRE1, stronger effect = lower value)?
A: 1.04

Q: What about the normalized growth (locus YHR094C, strain hxt1, stronger effect = lower value) of the same compound?
A: 0.127 (active)

Q: And the normalized growth (locus YHR129C, strain ARP1, stronger effect = lower value)?
A: 0.998

Q: What about the normalized growth (locus YHR142W, strain chs7, stronger effect = lower value) of the same compound?
A: 0.982

Q: And the normalized growth (locus YHR200W, strain rpn10, stronger effect = lower value)?
A: 0.122 (active)

Q: And the normalized growth (locus YIL066C, strain RNR3, stronger effect = lower value)?
A: 1.02

Q: What about the normalized growth (locus YIL073C, strain SPO22, stronger effect = lower value) of the same compound?
A: 1.09

Q: And the normalized growth (locus YIL125W, strain kgd1, stronger effect = lower value)?
A: 0.198 (active)

Q: What about the normalized growth (locus YIR030C, strain dcg1, stronger effect = lower value) of the same compound?
A: 0.292 (active)

Q: And the normalized growth (locus YJL092W, strain hpr5, stronger effect = lower value)?
A: 0.972

Q: And the normalized growth (locus YJL095W, strain BCK1 (second series), stronger effect = lower value)?
A: 0.979

Q: And the normalized growth (locus YJL095W, strain BCK1, stronger effect = lower value)?
A: 0.991 and 0.987

Q: What about the normalized growth (locus YJL115W, strain asf1, stronger effect = lower value) of the same compound?
A: 0.987

Q: What about the normalized growth (locus YJL129C, strain trk1, stronger effect = lower value) of the same compound?
A: 0.958

Q: What about the normalized growth (locus YJL134W, strain LCB3, stronger effect = lower value) of the same compound?
A: 1.01

Q: And the normalized growth (locus YJL154C, strain vps35, stronger effect = lower value)?
A: 0.974

Q: And the normalized growth (locus YJL164C, strain tpk1, stronger effect = lower value)?
A: 0.999

Q: What about the normalized growth (locus YJL166W, strain qcr8, stronger effect = lower value) of the same compound?
A: 1.02

Q: And the normalized growth (locus YJL168C, strain set2, stronger effect = lower value)?
A: 0.202 (active)

Q: What about the normalized growth (locus YJL187C, strain SWE1 (second series), stronger effect = lower value) of the same compound?
A: 1.01

Q: And the normalized growth (locus YJR043C, strain POL32, stronger effect = lower value)?
A: 1.02

Q: What about the normalized growth (locus YJR066W, strain TOR1, stronger effect = lower value) of the same compound?
A: 0.984
